Test results from PubChem BioAssay.
Active and inactive are the calls of the source.

Legend:
[1] = system: PRMT1 (protein arginine N-methyltransferase 1); assay: small molecules binding arginine methyltransferase PRMT1 – biochemical, small-molecule microarray, 635 nm fluorescence, primary screen (AID 1088); details: higher = more signal;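 further: binding of Prmt1 protein to compounds spotted on small-molecule microarray slides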
[2] = growth effects on S. cerevisiae YJM789 – YJM789 clinical isolate, OD600, 24 h, basal, primary screen (AID 1089); details: higher = more signal, called active from +8 up or from −8 down;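 further: growth of clinical yeast isolate S. cerevisiae YJM 789 seeded 1000 cells per well; test concentration not given here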
[3] = S. pombe growth modifiers, basal conditions – strain 972, OD600, 24 h, no modulator, primary screen (AID 1090);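 further: basal condition with compound alone and no growth modifier present; test concentration not given here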; details: S. pombe 972 growth, higher = more signal, called active from +8 up or from −8 down
[4] = budding yeast growth modifiers under rapamycin – strain BY4716, OD600, 96 h, primary screen (AID 1091); further: test concentration not given here; details: S. cerevisiae BY4716 + rapamycin, higher = more signal, called active from +8 up or from −8 down
[5] = molecular target: Torsin-1A-interacting protein 2 (Homo sapiens) (UniProt Q8NFQ8); assay: small molecules binding lysate-expressed LULL1 – cell lysate, human LULL1 lysate, 635/667 nm fluorescence, primary screen (AID 1092); details: small-molecule microarray, hLULL1 lysate binding, 635 nm fluorescence; higher = more signal;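 further: probe is lysate of COS7 cells overexpressing human LULL1; score merges per-feature 667 nm fluorescence with signal-to-noise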
[6] = optical density change of DRC41 E. coli – strain DRC41, OD650, 24 h, E. coli filamentation project, primary screen (AID 1093);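 further: MC1000 strain lacking acrAB efflux and sulA so SOS filamentation is blocked; test concentration not given here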; details: E. coli DRC41 growth, higher = more signal, called active from +8 up or from −8 down
[7] = probe aLefty2 binding to arrayed compounds – biochemical, biotinylated probe, 635/667 nm fluorescence, primary screen (AID 1094); details: small-molecule microarray, higher = more signal;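 further: score merges spot fluorescence near 667 nm with spot signal-to-noise ratio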
[8] = system: Noggin (protein binding on small-molecule microarray); assay: small molecules binding Noggin protein – biochemical, 635/667 nm fluorescence, primary screen (AID 1095); details: 635 nm fluorescence, higher = more signal;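 further: score merges 667 nm feature fluorescence with signal to noise over triplicate slides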
[9] = molecular target: Neurogenic locus notch homolog protein 3 (Homo sapiens) (UniProt Q9UM47); assay: small molecules binding NOTCH3 protein – biochemical, 635/667 nm fluorescence, primary screen (AID 1096); details: small-molecule microarray, 635 nm fluorescence, higher = more signal
[10] = probe aEGFR binding to arrayed compounds – biochemical, biotinylated probe, 635/667 nm fluorescence, primary screen (AID 1097); details: small-molecule microarray, higher = more signal;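 further: probe is a biotinylated anti-EGFR antibody binding compounds printed on slides; score combines fluorescence near 667 nm and signal to noise of each spot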

Chain of Torsin-1A-interacting protein 2 (Homo sapiens) (Q8NFQ8 whole entry, looked up): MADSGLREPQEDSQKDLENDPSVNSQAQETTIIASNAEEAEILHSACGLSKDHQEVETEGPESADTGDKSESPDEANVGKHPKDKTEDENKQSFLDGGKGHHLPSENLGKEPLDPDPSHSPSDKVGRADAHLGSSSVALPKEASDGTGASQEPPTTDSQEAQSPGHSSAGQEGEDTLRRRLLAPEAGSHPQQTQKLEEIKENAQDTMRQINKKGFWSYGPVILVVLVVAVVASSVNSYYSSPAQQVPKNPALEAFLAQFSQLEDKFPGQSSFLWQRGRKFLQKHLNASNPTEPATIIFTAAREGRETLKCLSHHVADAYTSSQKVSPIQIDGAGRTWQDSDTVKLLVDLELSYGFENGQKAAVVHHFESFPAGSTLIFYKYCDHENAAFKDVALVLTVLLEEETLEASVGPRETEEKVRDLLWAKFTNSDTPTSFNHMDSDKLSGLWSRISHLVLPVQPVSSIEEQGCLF
Chain of Neurogenic locus notch homolog protein 3 (Homo sapiens) (Q9UM47 whole entry, looked up): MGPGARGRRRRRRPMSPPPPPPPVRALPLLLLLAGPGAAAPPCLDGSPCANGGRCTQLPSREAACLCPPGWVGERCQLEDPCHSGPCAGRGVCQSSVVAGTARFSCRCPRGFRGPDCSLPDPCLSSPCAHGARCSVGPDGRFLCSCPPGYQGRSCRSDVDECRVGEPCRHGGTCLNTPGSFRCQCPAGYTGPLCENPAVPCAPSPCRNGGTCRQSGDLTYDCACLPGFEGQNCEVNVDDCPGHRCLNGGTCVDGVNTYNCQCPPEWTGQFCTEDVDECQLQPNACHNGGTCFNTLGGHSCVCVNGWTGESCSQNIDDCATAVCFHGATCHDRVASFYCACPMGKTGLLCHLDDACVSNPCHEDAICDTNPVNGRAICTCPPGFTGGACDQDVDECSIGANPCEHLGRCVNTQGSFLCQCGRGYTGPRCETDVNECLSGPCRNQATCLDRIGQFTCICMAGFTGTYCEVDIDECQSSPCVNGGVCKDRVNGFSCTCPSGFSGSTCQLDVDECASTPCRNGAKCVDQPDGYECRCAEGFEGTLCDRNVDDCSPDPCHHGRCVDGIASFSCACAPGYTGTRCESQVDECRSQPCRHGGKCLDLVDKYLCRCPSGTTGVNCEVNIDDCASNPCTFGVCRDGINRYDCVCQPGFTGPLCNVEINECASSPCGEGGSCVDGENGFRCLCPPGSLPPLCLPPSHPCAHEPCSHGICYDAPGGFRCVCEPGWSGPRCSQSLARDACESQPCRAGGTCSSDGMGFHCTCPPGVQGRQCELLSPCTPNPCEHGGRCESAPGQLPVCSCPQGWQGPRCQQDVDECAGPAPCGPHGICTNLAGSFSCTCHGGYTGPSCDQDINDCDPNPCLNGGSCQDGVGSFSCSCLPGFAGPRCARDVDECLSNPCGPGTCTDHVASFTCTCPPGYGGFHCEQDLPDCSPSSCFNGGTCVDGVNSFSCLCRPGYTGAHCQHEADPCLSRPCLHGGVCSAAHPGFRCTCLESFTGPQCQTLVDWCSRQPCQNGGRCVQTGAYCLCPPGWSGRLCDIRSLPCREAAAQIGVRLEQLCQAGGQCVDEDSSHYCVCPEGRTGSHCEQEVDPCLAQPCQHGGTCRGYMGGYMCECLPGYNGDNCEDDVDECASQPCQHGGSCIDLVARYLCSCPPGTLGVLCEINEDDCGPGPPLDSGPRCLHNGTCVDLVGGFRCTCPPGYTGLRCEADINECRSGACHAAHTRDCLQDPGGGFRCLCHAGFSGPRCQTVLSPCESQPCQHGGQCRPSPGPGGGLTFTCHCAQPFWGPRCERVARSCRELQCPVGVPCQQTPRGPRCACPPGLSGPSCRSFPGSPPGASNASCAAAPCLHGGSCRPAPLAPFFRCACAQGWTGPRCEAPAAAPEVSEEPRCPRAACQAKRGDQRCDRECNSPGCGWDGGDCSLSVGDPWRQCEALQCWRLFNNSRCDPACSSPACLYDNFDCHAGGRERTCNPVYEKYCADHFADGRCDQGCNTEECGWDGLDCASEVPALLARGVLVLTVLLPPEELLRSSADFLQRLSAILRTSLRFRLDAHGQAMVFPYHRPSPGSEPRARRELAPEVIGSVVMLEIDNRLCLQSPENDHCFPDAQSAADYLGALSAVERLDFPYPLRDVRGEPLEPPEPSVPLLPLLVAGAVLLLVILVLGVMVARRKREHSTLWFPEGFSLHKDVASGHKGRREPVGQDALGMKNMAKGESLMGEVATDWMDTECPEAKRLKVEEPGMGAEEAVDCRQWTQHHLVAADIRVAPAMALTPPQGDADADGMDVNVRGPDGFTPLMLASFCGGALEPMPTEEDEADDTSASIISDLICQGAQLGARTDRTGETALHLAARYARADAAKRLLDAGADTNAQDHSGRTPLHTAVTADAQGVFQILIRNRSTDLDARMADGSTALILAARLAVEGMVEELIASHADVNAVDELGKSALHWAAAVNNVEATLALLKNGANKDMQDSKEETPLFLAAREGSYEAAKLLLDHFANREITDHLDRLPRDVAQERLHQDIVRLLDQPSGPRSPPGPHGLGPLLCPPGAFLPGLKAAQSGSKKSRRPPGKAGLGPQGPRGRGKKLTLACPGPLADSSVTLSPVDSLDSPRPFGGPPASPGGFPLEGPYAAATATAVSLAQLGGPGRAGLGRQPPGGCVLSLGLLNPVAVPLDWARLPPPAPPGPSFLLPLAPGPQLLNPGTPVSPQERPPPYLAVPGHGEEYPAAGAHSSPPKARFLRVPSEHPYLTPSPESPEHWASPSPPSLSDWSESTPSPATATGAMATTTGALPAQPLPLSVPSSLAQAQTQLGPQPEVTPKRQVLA

Structure (SMILES) | composite z-score [1] | z-score [2] | z-score [3] | z-score [4] | composite z-score [5] | z-score [6] | composite z-score [7] | composite z-score [8] | composite z-score [9] | composite z-score [10]
CCCNC(=O)OC[C@H]1O[C@H](CCON=C2C[C@@H](O)[C@@H](O)[C@@H]3[C@@H]4C(=O)N(CC)C(=O)[C@@H]4CC[C@@H]23)C=C[C@@H]1Oc1ccc(OC)cc1 | 1.07 | -0.284 (inactive) | -0.0922 (inactive) | -0.768 (inactive) | 1.04 | 0.536 (inactive) | -0.0932 | 0.64 | 1.05 | -0.0605
CON=C(C)CCC(=O)OC[C@H]1O[C@H](C#Cc2ccccc2)C=C[C@@H]1Oc1ccc(C)cc1 | 1.06 | 1.42 (inactive) | -14.2 (active) | 1.52 (inactive) | 0.756 | 0.149 (inactive) | -0.143 | 0.351 | 0.326 | -0.0363
CC#CCOCCC=C1c2ccccc2[C@@H](OC)[C@@H]1C | 0.513 | -0.0953 (inactive) | -2.52 (inactive) | -0.933 (inactive) | 0.127 | 0.596 (inactive) | -0.0266 | 0.697 | 0.153 | 0.0579
CC(CCN1CCCCc2nc(C)c(C)cc21)=NO[C@H](C)c1cn([C@@H]2COC[C@H]2O)nn1 | 1.19 | 0.565 (inactive) | 1.07 (inactive) | 0.601 (inactive) | 0.967 | 0.681 (inactive) | 0.0636 | 1.51 | 0.486 | 0.267
CON=C1c2cc(OC)ccc2O[C@H](c2cccc(OC)c2)[C@H]1O | -0.0242 | -0.976 (inactive) | -3 (inactive) | -1.75 (inactive) | 0.365 | 0.792 (inactive) | -0.0515 | 0.588 | 0.684 | 0.0242
CC(C)=CCCC(C)=CCON=C1C[C@@H](O)[C@@H](O)[C@@H]2[C@@H]3C(=O)N(c4cccc(Oc5ccccc5)c4)C(=O)[C@@H]3CC[C@H]12 | 1.04 | 0.788 (inactive) | -0.0823 (inactive) | -0.407 (inactive) | 1.12 | 0.204 (inactive) | -0.138 | 0.485 | 0.782 | 0.0209
CO[C@H]1C[C@@H]2C[C@H](O)CC(CC(=O)O[C@@H](C=CCC(C)C)C[C@@H]3CC[C@H](C)[C@@H](C1)O3)O2 | 1.54 | -0.124 (inactive) | -0.425 (inactive) | -0.414 (inactive) | 1.82 | 0.128 (inactive) | -0.158 | 0.506 | 1.06 | -0.0458
CCN1C(=O)[C@H]2[C@H]3[C@H](O)[C@H](O)CC(=NO[C@@H]4O[C@H](CO)[C@@H](O)[C@H](O)[C@H]4O)[C@H]3CC[C@H]2C1=O | -0.26 | -0.862 (inactive) | -0.238 (inactive) | -0.14 (inactive) | -0.127 | 0.12 (inactive) | -0.204 | 0.484 | 0.65 | -0.128
CC(CCN1CCCc2nc(C)c(C)cc21)=NO[C@@H](C)c1cn([C@H](CO)Cc2ccccc2)nn1 | 0.279 | 0.72 (inactive) | 0.47 (inactive) | 0.672 (inactive) | 0.577 | 0.923 (inactive) | -0.114 | 0.78 | 0.713 | -0.0493
CCOC(=O)CCN1C(=O)[C@H]2[C@H]3[C@H](O)[C@H](O)CC(=NO[C@@H]4O[C@H](CO)[C@@H](O)[C@H](O)[C@H]4O)[C@@H]3CC[C@H]2C1=O | 1.52 | -0.476 (inactive) | -0.664 (inactive) | -0.933 (inactive) | 0.7 | 0.283 (inactive) | -0.0598 | 0.381 | 1.09 | 0.176
CC(=O)OC[C@H]1O[C@H](C#CCCc2ccccc2)C=C[C@@H]1OC(C)=O | 0.374 | 0.664 (inactive) | -2.4 (inactive) | -0.116 (inactive) | 1.38 | 0.396 (inactive) | 0.0092 | 0.57 | 0.341 | -0.021
CO[C@H]1COC(=O)CCC[C@H](C)[C@H](OC)COC(=O)CC=C[C@@H]1C | 1.12 | -1.3 (inactive) | -0.654 (inactive) | -1.59 (inactive) | -1.88 | -0.0243 (inactive) | -0.0113 | 1.13 | -0.398 | 0.0278
COC(=O)[C@@H]1CC[C@H](C)[C@@H](c2ccc(C)cc2)N1C(=O)c1ccc(C=NOC[C@@H](O)[C@H]2O[C@@H]3OC(C)(C)O[C@@H]3[C@H]2O)cc1 | 0.886 | -1.17 (inactive) | 0.459 (inactive) | -0.431 (inactive) | 1.23 | 1.6 (inactive) | -0.0916 | 0.159 | 1.14 | 0.0453
COC(=O)[C@H](C)NC(=O)CCC1CC(OC(=O)NCc2cccc3ccccc23)CC2(CCCC(COC(=O)NCc3ccccc3)O2)O1 (stereo not given in full) | 1.29 | -0.68 (inactive) | 0.507 (inactive) | -0.936 (inactive) | 1.97 | -0.351 (inactive) | -0.0638 | 0.478 | 1.09 | 0.12
C[C@@H]1CC[C@H]2C(=O)OC(CN3C(=O)c4ccccc4C3=O)CN2[C@H]1c1ccc(Br)cc1 (stereo not given in full) | 0.658 | 0.341 (inactive) | 0.35 (inactive) | -0.338 (inactive) | 1.38 | 0.725 (inactive) | -0.185 | -0.263 | 0.361 | -0.0703
O=C1[C@H]2[C@H]3[C@H](O)[C@H](O)CC(=NO[C@@H]4O[C@H](CO)[C@@H](O)[C@H](O)[C@H]4O)[C@@H]3CC[C@H]2C(=O)N1C[C@@H]1CCCO1 | 1.08 | 0.57 (inactive) | -0.0413 (inactive) | -0.0603 (inactive) | 1.21 | 0.415 (inactive) | -0.0683 | -0.287 | 0.979 | 0.0934
COC(=O)C1=C(C)N(Cc2ccccc2)C2=C3C(=O)OCC[C@@H]3[C@@](O)(C(=O)OC)C(=O)N2[C@@H]1c1ccccc1 | -0.737 | 0.833 (inactive) | -0.992 (inactive) | -0.265 (inactive) | 0.0296 | 0.659 (inactive) | -0.0342 | 0.454 | 0.542 | 0.0035
OC[C@H]1O[C@H](C#Cc2ccccc2)C=C[C@@H]1O | 0.232 | 0.643 (inactive) | -1.33 (inactive) | -0.98 (inactive) | 0.233 | 0.897 (inactive) | -0.113 | 0.498 | 0.609 | -0.124
CCN1C(=O)[C@H]2[C@H]3[C@H](O)[C@H](O)CC(=NOC[C@@H](O)COCc4ccco4)[C@H]3CC[C@H]2C1=O | 1.21 | -0.0365 (inactive) | -0.258 (inactive) | -0.0439 (inactive) | 0.327 | 0.316 (inactive) | -0.339 | 1.79 | 0.0738 | -0.099
CCN1C(=O)[C@H]2[C@H]3[C@H](O)[C@H](O)CC(=NOCC[C@@H]4C=C[C@H](OC(C)=O)[C@@H](COC(C)=O)O4)[C@@H]3CC[C@H]2C1=O | -0.001 | 0.826 (inactive) | -0.473 (inactive) | 0.0739 (inactive) | 0.506 | 0.0628 (inactive) | 0.0819 | 0.478 | 1 | -0.0208
O=C1[C@H]2[C@H]3[C@H](O)[C@H](O)CC(=NOC[C@@H](O)COCc4ccco4)[C@@H]3CC[C@H]2C(=O)N1Cc1ccccc1 | 1.53 | -0.444 (inactive) | -0.801 (inactive) | -1.63 (inactive) | 2.66 | 0.267 (inactive) | -0.166 | 1.04 | 0.841 | 0.0673
CCN1C(=O)[C@H]2[C@H]3[C@H](O)[C@H](O)CC(=NOCC=C(C)CCC=C(C)C)[C@@H]3CC[C@H]2C1=O | 1.4 | -0.56 (inactive) | -1.86 (inactive) | -1.3 (inactive) | 0.915 | 0.756 (inactive) | -0.0973 | 0.962 | 1.08 | 0.095
COC(=O)[C@H](C)NC(=O)CCC1CC(OC(=O)NCc2cccc3ccccc23)CC2(CCCC(COC(=O)NCCCN3CCCC3=O)O2)O1 (stereo not given in full) | 1.58 | 0.691 (inactive) | 1.05 (inactive) | 0.187 (inactive) | 1.89 | -1.25 (inactive) | 0.0598 | 0.79 | 1.14 | 0.074
COC(=O)[C@@H]1CC[C@H](C)[C@@H](c2ccc(Br)cc2)N1C(=O)C(F)(F)F | -1.18 | 0.61 (inactive) | 0.186 (inactive) | 2.16 (inactive) | 1.25 | 0.11 (inactive) | -0.22 | -0.281 | -0.446 | -0.226
